Reference: the supplement of paper PMC6555819

The sequences below were run on LXRb homodimer (NR concentration 270 nM) (assay: PBM binding z-score (relative to random genomic background probes); higher = stronger binding; sequences stand for … in GC…GCGATTGACAGCGTAGAATGAAGG).
In short: (§1)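 For binding z-scores, the reference was random background probes on custom Agilent 4×180K protein-binding microarrays. These arrays were incubated 1 h with ligand-free nuclear receptor dimers in PBS pH 7.4, 2% milk, 0.02% Triton X-100, 1 mM DTT, 0.2 mg/mL BSA and 0.4 mg/ml salmon testes DNA. Fluorescence was scanned after antibody detection of each partner (one per run) and regression-normalized.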
In the case of CCTGCTAGGTCAAGGTCAGCTAATCTACAGTATG, the PBM binding z-score is reported as 0.294.
CCGACTGGGGCAGAGAGGTTACCATACCATCCGG gave a PBM binding z-score of -1.44.
TCTTGTAGATCAACAGGTGGTTAAGAAAGATCGA gave a PBM binding z-score of -0.293.
In the case of CCTATTGGGCCAAAGGTCATTGATTCCAATGCTC, the PBM binding z-score is reported as 1.02.
Work on CCTGCTAGGTCATGGTCAGCTCATCTACAGTATG yielded a PBM binding z-score of 0.157.
With TCAAGCAGGCCAGAGGGTCACTCAAGAGGTACGG the PBM binding z-score was -1.
ACAGACAGGTGATCAAGGTAACTCAGGCTATCAT gave a PBM binding z-score of -0.411.
Work on CCCGAAAGGTCGGTTGAGGTGAGTATACGGATAA yielded a PBM binding z-score of 0.134.
TATACAGGGTCAATGGCCAGAGTACGAATGTCGA was tested, and the PBM binding z-score was 2.05.
CCTACTGGGCTAAAGGTCATTGATTCCAATGCTC gave a PBM binding z-score of 0.6.
For CCTGCTAGGTCCTGGTCAGCTAATCTACAGTATG, the PBM binding z-score was -1.07.
TCTGCTAGGTCAGTAGGTCAGCTAACGAGCTGCC gave a PBM binding z-score of -0.0966.
In the case of TCTTGTAGATCAGCAGATTAAGAAAGCTGGCCAA, the PBM binding z-score is reported as -0.494.
GCTTACGGATCAAAGGTTATAGCATGAATAGAAT was tested, and the PBM binding z-score was -0.332.
ACTCGGAGGACAAAGGGCAGAGCTACGCCAGTGA was tested, and the PBM binding z-score was -0.71.
Work on GGAACGAGAGCATTCGAGTTGATAGCATGGCGAT yielded a PBM binding z-score of -1.55.
In the case of GCTTGTAGATCATGGTTAAGAAAGACTAAGCTAA, the PBM binding z-score is reported as -0.647.
Sequence CGAACTCGGTCAAGGACAGTGAATCTCCGCACGC has a PBM binding z-score of -0.75.

Each sequence was assayed on PPARa:RXRa (NR concentration 270 nM, RXRa partner concentration 90 nM) in the same assay as above.
In short: as §1
For CCTACTGGGCAAAAGGTCATTGATTCCAATGCTC, the PBM binding z-score was 5.57.
For CAGCCTAGATCAGGGCCAGTATAGGAGGAACGTT, the PBM binding z-score was -0.772.
With ACTAGTTGGTCAGCTGAGGTCACACAGAATTCGG the PBM binding z-score was 3.8.
GCAGACAGGTTAAACGCAGGTAACTCAGGGTGGC showed a PBM binding z-score of 1.7.
For TCATATGGGTAATACAGGTGAAAGTCGGCATCTA, the PBM binding z-score was 1.82.
For GCAGACAGGTAAAACGCAGGTAACTCAGGGTGGC, the PBM binding z-score was -0.183.
Work on CGTCAAAGTTCAATGTAACGTAACAGAAAGCAGC yielded a PBM binding z-score of 4.08.
Sequence GGTACGAGGGCAAGTTGATAGCAGAGTTTGATGG has a PBM binding z-score of 1.02.
For TAGCCCAGGTCATTCAGGGGCCAGTATAGAAAGC, the PBM binding z-score was 3.9.
In the case of AGAATGCGGTTATTAAGATCAGGGAATTGCGGTC, the PBM binding z-score is reported as -0.484.
Sequence GCTTACGAGTCAAAGGTTATAGCATGAATAGAAT has a PBM binding z-score of 4.52.
GCAGACAGGTGAGACGCAGGTAACTCAGGGTGGC was tested, and the PBM binding z-score was 0.164.
Work on CCTACTGGGCTAAAAAGGTCATTGATGCCGATAA yielded a PBM binding z-score of 4.67.
In the case of CAGCCTAGGTCAGGGCCAGTCTAGGAGGAACGTT, the PBM binding z-score is reported as 2.
In the case of CCGACTGAGGCAAAGGTTACCATACTCAGTACGA, the PBM binding z-score is reported as 3.69.
GATACAGGGTCAAAGCCAGAGTACGCGTATTGAT was tested, and the PBM binding z-score was 5.59.
ATACCAAGGTGATCGTGAGGTCGGTGATACTAAC was tested, and the PBM binding z-score was 0.78.
For CCGCCTGGGGCAAGGTTACCATAACGCACAGCCA, the PBM binding z-score was 1.21.
Sequence CCAGACAGGTGAGAAGGTAACTGAGCCTCGATTA has a PBM binding z-score of 0.592.
Work on CGAACTAGGACATTGACAGGACAGTGAATAGTAA yielded a PBM binding z-score of 0.451.
CAGACTAGGTCACAGAGGTCAAAGTCCGTGCGTA showed a PBM binding z-score of 6.22.
GCGACTGGGGCATCAGTAGGTTACCATAACTTAA gave a PBM binding z-score of 1.55.
With CCTGCTAGGTCAAGGTCAGCTAATCTACAGTATG the PBM binding z-score was 4.45.
In the case of CCGACTGGGGCAGAGAGGTTACCATACCATCCGG, the PBM binding z-score is reported as 1.48.
Sequence TCTTGTAGATCAACAGGTGGTTAAGAAAGATCGA has a PBM binding z-score of 0.436.
CCTATTGGGCCAAAGGTCATTGATTCCAATGCTC showed a PBM binding z-score of 5.83.
CCTGCTAGGTCATGGTCAGCTCATCTACAGTATG showed a PBM binding z-score of 3.42.
In the case of TCAAGCAGGCCAGAGGGTCACTCAAGAGGTACGG, the PBM binding z-score is reported as 2.59.
For ACAGACAGGTGATCAAGGTAACTCAGGCTATCAT, the PBM binding z-score was -0.038.
CCCGAAAGGTCGGTTGAGGTGAGTATACGGATAA was tested, and the PBM binding z-score was 2.76.
TATACAGGGTCAATGGCCAGAGTACGAATGTCGA gave a PBM binding z-score of 5.16.
Work on CCTACTGGGCTAAAGGTCATTGATTCCAATGCTC yielded a PBM binding z-score of 6.09.
Sequence CCTGCTAGGTCCTGGTCAGCTAATCTACAGTATG has a PBM binding z-score of -0.283.
For TCTGCTAGGTCAGTAGGTCAGCTAACGAGCTGCC, the PBM binding z-score was 3.55.
TCTTGTAGATCAGCAGATTAAGAAAGCTGGCCAA was tested, and the PBM binding z-score was 0.385.
Work on GCTTACGGATCAAAGGTTATAGCATGAATAGAAT yielded a PBM binding z-score of 4.12.
ACTCGGAGGACAAAGGGCAGAGCTACGCCAGTGA showed a PBM binding z-score of 1.88.
Work on GGAACGAGAGCATTCGAGTTGATAGCATGGCGAT yielded a PBM binding z-score of -0.713.
GCTTGTAGATCATGGTTAAGAAAGACTAAGCTAA showed a PBM binding z-score of -0.285.
In the case of CGAACTCGGTCAAGGACAGTGAATCTCCGCACGC, the PBM binding z-score is reported as 0.927.

What follows are sequences tested on PPARg:RXRa (NR concentration 180 nM, RXRa partner concentration 90 nM) in the same assay as above.
In short: as §1
CCTACTGGGCAAAAGGTCATTGATTCCAATGCTC was tested, and the PBM binding z-score was 10.4.
CAGCCTAGATCAGGGCCAGTATAGGAGGAACGTT was tested, and the PBM binding z-score was 0.274.
ACTAGTTGGTCAGCTGAGGTCACACAGAATTCGG gave a PBM binding z-score of 1.87.
Work on GCAGACAGGTTAAACGCAGGTAACTCAGGGTGGC yielded a PBM binding z-score of 0.69.
Work on TCATATGGGTAATACAGGTGAAAGTCGGCATCTA yielded a PBM binding z-score of 1.1.
GCAGACAGGTAAAACGCAGGTAACTCAGGGTGGC showed a PBM binding z-score of 0.515.
CGTCAAAGTTCAATGTAACGTAACAGAAAGCAGC was tested, and the PBM binding z-score was 3.65.
For GGTACGAGGGCAAGTTGATAGCAGAGTTTGATGG, the PBM binding z-score was 0.722.
TAGCCCAGGTCATTCAGGGGCCAGTATAGAAAGC showed a PBM binding z-score of 2.2.
AGAATGCGGTTATTAAGATCAGGGAATTGCGGTC gave a PBM binding z-score of 0.0333.
Work on GCTTACGAGTCAAAGGTTATAGCATGAATAGAAT yielded a PBM binding z-score of 5.72.
GCAGACAGGTGAGACGCAGGTAACTCAGGGTGGC gave a PBM binding z-score of 0.374.
CCTACTGGGCTAAAAAGGTCATTGATGCCGATAA showed a PBM binding z-score of 2.38.
With CAGCCTAGGTCAGGGCCAGTCTAGGAGGAACGTT the PBM binding z-score was 0.484.
In the case of CCGACTGAGGCAAAGGTTACCATACTCAGTACGA, the PBM binding z-score is reported as 6.77.
In the case of GATACAGGGTCAAAGCCAGAGTACGCGTATTGAT, the PBM binding z-score is reported as 5.42.
With ATACCAAGGTGATCGTGAGGTCGGTGATACTAAC the PBM binding z-score was 0.426.
Sequence CCGCCTGGGGCAAGGTTACCATAACGCACAGCCA has a PBM binding z-score of 0.654.
CCAGACAGGTGAGAAGGTAACTGAGCCTCGATTA showed a PBM binding z-score of 0.397.
For CGAACTAGGACATTGACAGGACAGTGAATAGTAA, the PBM binding z-score was 0.933.
Sequence CAGACTAGGTCACAGAGGTCAAAGTCCGTGCGTA has a PBM binding z-score of 8.66.
Sequence GCGACTGGGGCATCAGTAGGTTACCATAACTTAA has a PBM binding z-score of 1.69.
For CCTGCTAGGTCAAGGTCAGCTAATCTACAGTATG, the PBM binding z-score was 3.7.
CCGACTGGGGCAGAGAGGTTACCATACCATCCGG gave a PBM binding z-score of 1.35.
In the case of TCTTGTAGATCAACAGGTGGTTAAGAAAGATCGA, the PBM binding z-score is reported as -0.255.
For CCTATTGGGCCAAAGGTCATTGATTCCAATGCTC, the PBM binding z-score was 11.8.
With CCTGCTAGGTCATGGTCAGCTCATCTACAGTATG the PBM binding z-score was 2.25.
TCAAGCAGGCCAGAGGGTCACTCAAGAGGTACGG gave a PBM binding z-score of 1.67.
With ACAGACAGGTGATCAAGGTAACTCAGGCTATCAT the PBM binding z-score was 0.479.
CCCGAAAGGTCGGTTGAGGTGAGTATACGGATAA gave a PBM binding z-score of 0.61.
With TATACAGGGTCAATGGCCAGAGTACGAATGTCGA the PBM binding z-score was 5.11.
CCTACTGGGCTAAAGGTCATTGATTCCAATGCTC gave a PBM binding z-score of 11.2.
For CCTGCTAGGTCCTGGTCAGCTAATCTACAGTATG, the PBM binding z-score was -0.294.
In the case of TCTGCTAGGTCAGTAGGTCAGCTAACGAGCTGCC, the PBM binding z-score is reported as 4.84.
TCTTGTAGATCAGCAGATTAAGAAAGCTGGCCAA gave a PBM binding z-score of -0.628.
Sequence GCTTACGGATCAAAGGTTATAGCATGAATAGAAT has a PBM binding z-score of 5.77.
ACTCGGAGGACAAAGGGCAGAGCTACGCCAGTGA showed a PBM binding z-score of 3.1.
Work on GGAACGAGAGCATTCGAGTTGATAGCATGGCGAT yielded a PBM binding z-score of 0.37.
GCTTGTAGATCATGGTTAAGAAAGACTAAGCTAA showed a PBM binding z-score of -0.054.
In the case of CGAACTCGGTCAAGGACAGTGAATCTCCGCACGC, the PBM binding z-score is reported as 0.826.
